ChEMBL document CHEMBL4513148, “CO-ADD screening of Stellenbosch University (South Africa) compounds”
Potency and affinity values are given separately.

Columns and labels:
Staphylococcus aureus = conditions: Concentration 32 ug.mL-1; ASSAY_TEST Inhibition of Bacterial Growth; detection method Absorption (OD600); MEDIA CAMHB; plate type 384well; NBS; CORNING #3640; time 18 hr
Escherichia coli = conditions: Concentration 32 ug.mL-1; ASSAY_TEST Inhibition of Bacterial Growth; detection method Absorption (OD600); MEDIA CAMHB; plate type 384well; NBS; CORNING #3640; time 18 hr

SMILES | Inhibition (Staphylococcus aureus) | Inhibition (Escherichia coli)
CCCCCCCNC(=O)CCNC(=O)C(O)C(C)(C)C (configuration not stated) | 18.01% | -4.21%
CC(C)(CO)[C@H](O)C(=O)NCCC(=O)NCc1cn(C[C@H]2O[C@@H](n3ccc(N)nc3=O)[C@H](O)[C@@H]2O)nn1 | 2.11% | -13.27%
CC(C)(CO)[C@@H](O)C(=O)NCCC(=O)NNCc1ccccc1 | 15.8% | -5.42%
CC(C)(CO)[C@H](O)C(=O)NCCC(=O)OCc1cn(C[C@H]2O[C@@H](n3ccc(N)nc3=O)[C@H](O)[C@@H]2O)nn1 | 8.97% | -9.8%
C#CCNC(=O)[C@H](O)C(C)(C)CO | 0.74% | 3.62%
CC(C)(CO)[C@H](O)C(=O)NCCCc1cn(C[C@H]2O[C@@H](n3ccc(N)nc3=O)[C@H](O)[C@@H]2O)nn1 | 12.15% | -9.07%
